Test results published in PubChem BioAssay (EPA / NIEHS).
“And” between values parts separate entries of the source, which are not always exact repeats. Equal entries are not always repeated. Some structures have more than one record in an assay (separate samples or runs), and their calls can disagree. The source made the active and inactive calls. Rule for the calls: active = hit-call score of the fitted dose curve at least 0.9, where 1 is the maximum; inactive = score below 0.9.

Tests used:
[1] = read-out: Collagen I, COL1A1 (gene 1277); assay: BSK_MyoF_CollagenI: BioMAP Diversity Plus: MyoF Assay for Collagen I Biomarker Activity (AID 2284238); details: primary human lung fibroblasts
In short: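 ELISA readout of Collagen I after 24 h chemical treatment of primary human lung fibroblast cultures; gain of signal scored relative to DMSO vehicle baseline.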

[2] = read-out: Collagen III, COL3A1 (gene 1281); assay: BSK_MyoF_CollagenIII: BioMAP Diversity Plus: MyoF Assay for Collagen III Biomarker Activity (AID 2284239); details: primary human lung fibroblasts
In short: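 Lung fibroblast culture; 24 h compound exposure; collagen III by ELISA; gain-of-signal fit vs DMSO baseline.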

[3] = read-out: Interleukin 17F (IL17F), IL17F (gene 112744); assay: BSK_BT_xIL17F: BioMAP Diversity Plus: BT Assay for Interleukin 17F (IL17F) Biomarker Activity (AID 2284243); details: primary human B cells with PBMC
In short: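 Secreted IL-17F, read on LumineX xMAP beads, was taken as the endpoint. Cultures combined human B cells and peripheral blood mononuclear cells, sampled 24 hours after dosing, with DMSO serving as negative control.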

[4] = read-out: Actin alpha 1 (ACTA1), ACTA1 (gene 58); assay: BSK_MyoF_ACTA1: BioMAP Diversity Plus: MyoF Assay for Actin alpha 1 (ACTA1) Biomarker Activity (AID 2284244); details: primary human lung fibroblasts
In short: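 MyoF fibroblast system (human lung); a-SMA quantified via ELISA at 24 h; DMSO-normalised, gain-of-signal endpoint.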

[5] = read-out: Interleukin 2 (IL2), IL2 (gene 3558); assay: BSK_BT_xIL2: BioMAP Diversity Plus: BT Assay for Interleukin 2 (IL2) Biomarker Activity (AID 2284245); details: primary human B cells with PBMC
In short: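 Co-cultures of primary human B cells and PBMC are treated with chemical and sampled at 24 h. IL-2 secretion is quantified by Luminex xMAP, with DMSO-treated wells as baseline.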

[6] = read-out: Basic fibroblast growth factor (bFGF), FGF2 (gene 2247); assay: BSK_MyoF_bFGF: BioMAP Diversity Plus: MyoF Assay for Basic fibroblast growth factor (bFGF) Biomarker Activity (AID 2284246); details: primary human lung fibroblasts
In short: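 Fibroblasts from human lung, 24 h dosing. bFGF by ELISA; gain of signal over DMSO.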

[7] = read-out: Collagen IV, COL4A1 (gene 1282); assay: BSK_MyoF_CollagenIV: BioMAP Diversity Plus: MyoF Assay for Collagen IV Biomarker Activity (AID 2284247); details: primary human lung fibroblasts
In short: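 Lung fibroblasts (human primary) treated with chemicals were assayed after 24 h for Collagen IV using an ELISA, with DMSO serving as negative control and baseline for a positive-direction fit.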

[8] = read-out: Plasminogen activator inhibitor-1 (PAI1), SERPINE1 (gene 5054); assay: BSK_MyoF_PAI1: BioMAP Diversity Plus: MyoF Assay for Plasminogen activator inhibitor-1 (PAI1) Biomarker Activity (AID 2284256); details: primary human lung fibroblasts
In short: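 MyoF lung fibroblasts, human primary; compound 24 h; PAI-1 ELISA; positive-direction fit vs DMSO baseline; parallel SRB total-protein staining for cytotoxicity.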

[9] = read-out: Interleukin-8 (IL8), CXCL8 (gene 3576); assay: BSK_MyoF_IL8: BioMAP Diversity Plus: MyoF Assay for Interleukin-8 (IL8) Biomarker Activity (AID 2284261); details: primary human lung fibroblasts
In short: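 Lung fibroblasts (human primary) → chemical exposure → 24 h → IL-8 measured by ELISA. Signal increase scored versus DMSO control.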

[10] = read-out: Decorin, DCN (gene 1634); assay: BSK_MyoF_Decorin: BioMAP Diversity Plus: MyoF Assay for Decorin Biomarker Activity (AID 2284265); details: primary human lung fibroblasts
In short: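 ELISA readout of decorin, 24 h post-dosing; primary human lung fibroblast (MyoF) culture; gain-of-signal fit vs DMSO baseline.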

[11] = BSK_MyoF_SRB: Viability Assessment in the BioMAP Diversity Plus: MyoF Assay (AID 2284267); details: primary human lung fibroblasts;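 note: total protein by SRB absorbance in parallel cultures as cytotoxicity measure; cells assessed 24 h after compound addition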
In short: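 In this viability endpoint, fibroblasts from human lung are treated for 24 h, TCA-fixed, SRB-stained (0.1%) and read at 560 nm. Gain of signal relative to DMSO defines activity.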

[12] = read-out: TIMP metallopeptidase inhibitor 1 (TIMP1), TIMP1 (gene 7076); assay: BSK_MyoF_TIMP1: BioMAP Diversity Plus: MyoF Assay for TIMP metallopeptidase inhibitor 1 (TIMP1) Biomarker Activity (AID 2284269); details: primary human lung fibroblasts
In short: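 ELISA quantified TIMP-1 levels after 24 h dosing of primary human lung fibroblasts, with DMSO as baseline. Parallel SRB total protein staining (0.1% SRB after TCA fixation, 560 nm) flagged overt cytotoxicity.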

[13] = read-out: Monokine induced gamma interferon (MIG), CXCL9 (gene 4283); assay: BSK_KF3CT_MIG: BioMAP Diversity Plus: KF3CT Assay for Monokine induced gamma interferon (MIG) Biomarker Activity (AID 2284248); details: primary human keratinocytes with fibroblasts
In short: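 ELISA read-out of MIG after 24 h chemical exposure of human skin primary co-culture (keratinocytes, foreskin fibroblasts). Gain of signal relative to DMSO negative control was analysed.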

[14] = read-out: Collagen I, COL1A1 (gene 1277); assay: BSK_hDFCGF_CollagenI: BioMAP Diversity Plus: hDFCGF Assay for Collagen I Biomarker Activity (AID 2284250); details: primary human foreskin fibroblasts
In short: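 Readout: Collagen I by ELISA after 24 h compound treatment of primary human foreskin fibroblasts. Endpoint analysed for increases relative to DMSO; total protein by SRB in parallel wells flagged cytotoxicity.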

[15] = read-out: Interferon-inducible T-cell alpha chemoattractant (ITAC), CXCL11 (gene 6373); assay: BSK_hDFCGF_ITAC: BioMAP Diversity Plus: hDFCGF Assay for Interferon-inducible T-cell alpha chemoattractant (ITAC) Biomarker Activity (AID 2284251); details: primary human foreskin fibroblasts
In short: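 Measured by ELISA, the chemokine level serves as the endpoint in human skin fibroblast primary cultures 24 h after compound addition. Increases relative to DMSO-treated wells define activity.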

[16] = read-out: Plasminogen activator inhibitor-1 (PAI1), SERPINE1 (gene 5054); assay: BSK_KF3CT_PAI1: BioMAP Diversity Plus: KF3CT Assay for Plasminogen activator inhibitor-1 (PAI1) Biomarker Activity (AID 2284252); details: primary human keratinocytes with fibroblasts
In short: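 In this co-culture of primary human keratinocytes and foreskin fibroblasts, PAI-1 was measured by ELISA at 24 h and fitted upward from DMSO.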

[17] = read-out: Interleukin-8 (IL8), CXCL8 (gene 3576); assay: BSK_KF3CT_IL8: BioMAP Diversity Plus: KF3CT Assay for Interleukin-8 (IL8) Biomarker Activity (AID 2284254); details: primary human keratinocytes with fibroblasts
In short: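 IL-8 read-out: ELISA, 24 h post-dose, human skin primary co-culture (keratinocytes + foreskin fibroblasts). DMSO = baseline; positive-direction fit.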

[18] = read-out: Intercellular Adhesion Molecule 1 (ICAM1), ICAM1 (gene 3383); assay: BSK_BE3C_ICAM1: BioMAP Diversity Plus: BE3C Assay for Intercellular Adhesion Molecule 1 (ICAM1) Biomarker Activity (AID 2284278); details: primary human bronchial epithelial cells;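 note: cell-surface ICAM-1 protein level quantified by ELISA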
In short: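 hu bronchial epithelial primary cells, 24 h cpd exposure, ICAM-1 ELISA; gain-of-signal fit vs DMSO baseline.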

Measured: AC50

O=P(c1ccccc1)(c1ccccc1)c1ccccc1
not listed: [13] | [14] | [15] | [16] | [17] | [18]
inactive: all other assays above

C=C(C)C(=O)O[C@H]1C[C@@H]2CC[C@@]1(C)C2(C)C
active: [1] 29.2 µM | [2] 31.9 µM | [4] 33.1 µM | [6] 31.3 µM | [7] 25 µM | [8] 29.5 µM | [10] 31.7 µM | [11] 34.8 µM | [12] 32.3 µM
inactive: [3] | [5] | [9]

COc1cc(C=O)ccc1OC(=O)C(C)C
inactive: [13] | [14] | [15] | [16] | [17] | [18]

CCc1c(C)cc(N)c(CC)c1N
not listed: [13] | [14] | [15] | [16] | [17] | [18]
inactive: all other assays above

c1ccc2c(c1)c1cccc3ccc4cccc2c4c31
active: [3] 20 µM | [7] 0.0413 µM | [8] 0.016 µM
not listed: [13] | [14] | [15] | [16] | [17] | [18]
inactive: all other assays above

OC1OC[C@@H](O)[C@H](O)[C@H]1O (stereo not given in full)
inactive: [13] | [14] | [15] | [16] | [17] | [18]

O=C1OC2(c3cc(Br)c(O)c(Br)c3Oc3c2cc(Br)c(O)c3Br)c2c(Cl)c(Cl)c(Cl)c(Cl)c21
inactive: [3] | [5]
active: [1] 3.89 µM | [2] 4.52 µM | [4] 5.23 µM | [6] 11.9 µM | [7] 2.72 µM | [8] 4.56 µM | [9] 20 µM | [10] 13.2 µM | [11] 9.73 µM | [12] 8.64 µM

CC(=O)O[C@]1(C(C)=O)CC[C@H]2[C@@H]3C[C@H](C)C4=CC(=O)CC[C@]4(C)[C@H]3CC[C@@]21C
active: [3] 10 µM
not listed: [13] | [14] | [15] | [16] | [17] | [18]
inactive: all other assays above

C#C[C@]1(O)CC[C@H]2[C@@H]3CCC4=Cc5oncc5C[C@]4(C)[C@H]3CC[C@@]21C
active: [2] 28.1 µM | [3] 25.3 µM | [5] 28.6 µM | [6] 30.8 µM | [8] 3.97 µM | [12] 35.8 µM
inactive: [1] | [4] | [7] | [9] | [10] | [11]

O=C(O)C[C@H](O)C[C@H](O)/C=C/c1c(C2CC2)nc2ccccc2c1-c1ccc(F)cc1
inactive: [1] | [6] | [7] | [10] | [12]
active: [2] 2.16 µM | [3] 3.26 µM | [4] 1.37 µM | [5] 5 µM | [8] 5 µM | [9] 1.1 µM | [11] 3.1 µM

O=C(O)c1cn(C2CC2)c2cc(N3CCNCC3)c(F)cc2c1=O
not listed: [13] | [14] | [15] | [16] | [17] | [18]
inactive: all other assays above

Cc1ccc(O)c(C(C)(C)C)c1
active: [1] 35.4 µM | [2] 30.3 µM | [4] 30.9 µM | [6] 36.1 µM | [8] 31.6 µM | [11] 34.3 µM | [12] 33.7 µM
inactive: [3] | [5] | [7] | [9] | [10]

O=[N+]([O-])c1cc(C(F)(F)F)ccc1Cl
active: [8] 0.11 µM
not listed: [13] | [14] | [15] | [16] | [17] | [18]
inactive: all other assays above

O=C=NC1CCC(CC2CCC(N=C=O)CC2)CC1 (stereo not given)
not listed: [13] | [14] | [15] | [16] | [17] | [18]
inactive: all other assays above

OC[C@H]1O[C@H](O[C@]2(CCl)O[C@H](CCl)[C@@H](O)[C@@H]2O)[C@H](O)[C@@H](O)[C@H]1Cl
inactive: [13] | [14] | [15] | [16] | [17] | [18]

CC(=O)OCCC(C)CC(C)(C)C (stereo not given)
inactive: [13] | [14] | [15] | [16] | [17] | [18]

CC[Si](OC(C)=O)(OC(C)=O)OC(C)=O
inactive: [13] | [14] | [15] | [16] | [17] | [18]

CC(C)c1ccc(C(C)C)cc1
not listed: [13] | [14] | [15] | [16] | [17] | [18]
inactive: all other assays above

CC(C)Oc1ccccc1O
not listed: [13] | [14] | [15] | [16] | [17] | [18]
inactive: all other assays above

Nc1cc([N+](=O)[O-])ccc1O
inactive: [13] | [14] | [15] | [16] | [17] | [18]

C=CCOC(=O)CCC1CCCCC1
inactive: [13] | [14] | [15] | [16] | [17] | [18]

CC1CCC(C(C)CS)CC1S (stereo not given)
inactive: [3] | [5]
active: [1] 5.96 µM | [2] 9.71 µM | [4] 9.28 µM | [6] 7.89 µM | [7] 11.8 µM | [8] 8.22 µM | [9] 11.1 µM | [10] 10.1 µM | [11] 9.53 µM | [12] 11.1 µM

CC(=O)[C@H]1CC[C@H]2[C@@H]3CC=C4C[C@@H](O)CC[C@]4(C)[C@H]3CC[C@]12C
active: [14] 5.65 µM and 9.87 µM | [16] 3.88 µM
inactive: [13] | [15] | [16] | [17] | [18]

CCC(=O)OCc1ccccc1
inactive: [13] | [14] | [15] | [16] | [17] | [18]

Cc1cc(C2(c3cc(C)c(O)cc3C)OS(=O)(=O)c3ccccc32)c(C)cc1O
inactive: [13] | [14] | [15] | [16] | [17] | [18]

C[C@H]1C[C@@H]2[C@H]([C@@H](O)C[C@@]3(C)[C@H]2CC[C@]3(O)C(=O)CO)[C@@]2(C)C=CC(=O)C=C12
inactive: [13] | [14] | [15] | [16] | [17] | [18]

NCCNCCN
inactive: [13] | [14] | [15] | [16] | [17] | [18]

Nc1cc([N+](=O)[O-])ccc1Cl
not listed: [13] | [14] | [15] | [16] | [17] | [18]
inactive: all other assays above
